Measurements as given in the supplement of paper PMC10042075.
Where “and” joins values, the source holds several entries; their conditions need not be identical. Equal values may be shown once. Where a name gives a salt, the structure may show the parent alone.

Test system: LASCPC-01
Test: cell viability relative to DMSO control (fraction); higher = less growth inhibition (more viable cells)
Conditions: 2 µM; 72 h
Procedure: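 High-throughput single-dose screen in the LASCPC-01 NEPC cell line in 384-well plates. Cells were treated with each compound at 2 µM for 72 h, and viability was read by CellTiter-Glo luminescence. Values are normalised to the DMSO control (compound/DMSO) from three replicates; only the 5-HT-related subset of the 7315-compound library is given.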

Structure (SMILES) | cell viability
CN1CCC[C@@H]1Cc1c[nH]c2ccc(CCS(=O)(=O)c3ccccc3)cc12 [Eletriptan hydrobromide] | 1.21
CN(C)CC[C@@H](c1ccc(Cl)cc1)c1ccccn1 [Dexchlorpheniramine Maleate] | 0.891
NC(N)=NC(N)=Nc1cccc(Cl)c1 [1-(m-Chlorophenyl)-biguanide hydrochloride] | 1.03
CN1CCC(=C2c3ccccc3CCc3sccc32)CC1 [Pizotifen] | 0.586
COc1ccc2cccc(CCNC(C)=O)c2c1 [Agomelatine] | 1.07
COc1ccccc1N1CCN(CCN2C(=O)CC3(CCCC3)CC2=O)CC1 [BMY 7378 dihydrochloride] | 1.07
O=C(c1ccc(F)cc1)C1CCN(CCn2c(=O)[nH]c3ccccc3c2=O)CC1 [Ketanserin] | 0.968
CN(C)CC(c1ccc(O)cc1)C1(O)CCCCC1 (stereo not given) [Desvenlafaxine] | 1
OC(CN1CCN(c2cccc(Cl)c2)CC1)C(c1ccccc1)c1ccccc1 (stereo not given) | 0.778
NCCCCCNCC12CC3CC(CC(C3)C1)C2 [IEM 1754 dihydrobroMide] | 0.808
N[C@@H](Cc1c[nH]c2ccccc12)C(=O)O [L-Tryptophan] | 0.904
O=C1CC2(CCCC2)CC(=O)N1CCCCN1CCN(c2ncccn2)CC1 [Buspirone hydrochloride] | 1.08
CN(C)CC(c1ccc(O)cc1)C1(O)CCCCC1 (stereo not given) [Desvenlafaxine Succinate] | 0.883
Cn1c(=O)cnn(CCCCN2CCN(c3ncccn3)CC2)c1=O [Eptapirone] | 0.947
Cc1nc2ccccn2c(=O)c1CCN1CCC(C(=O)c2ccc(F)cc2)CC1 [Pirenperone] | 0.645
CN1CC2c3ccccc3Oc3ccc(Cl)cc3C2C1 (stereo not given) [Asenapine] | 0.974
CNS(=O)(=O)CCc1ccc2[nH]cc(C3CCN(C)CC3)c2c1 [Naratriptan] | 1.03
COc1cc(/C=C/C(=O)NCCn2c(C(F)(F)F)cc3ccccc32)cc(OC)c1OC | 0.968
CC1CCN(CC[C@H]2CCCN2S(=O)(=O)c2cccc(O)c2)CC1 | 0.707 and 0.855
N[C@@H]1CC[C@@H](c2ccc(Cl)c(Cl)c2)c2ccccc21 [Dasotraline hydrochloride] | 1.13

Structure (SMILES) | cell viability
CN(C)CCC[C@@]1(c2ccc(F)cc2)OCc2cc(C#N)ccc21 [Escitalopram Oxalate] | 0.982
Cc1cnc(CNCC2(F)CCN(C(=O)c3ccc(F)c(Cl)c3)CC2)nc1 | 0.989
O=C1NCCN1CCN1CCC(c2cn(-c3ccc(F)cc3)c3ccc(Cl)cc23)CC1 [Sertindole] | 0.499
CN(C)[C@@H]1CCc2[nH]c3ccc(NC(=O)c4ccc(F)cc4)cc3c2C1 | 0.693
Cc1cc2c(cc1Cl)N(C(=O)Nc1ccc(Oc3cccnc3C)nc1)CC2 | 0.0538
CC(C)(C)c1ccc(CN2CCN(C(c3ccccc3)c3ccc(Cl)cc3)CC2)cc1 (stereo not given) [Buclizine HCl] | 0.896
COc1ccc2cc(Br)ccc2c1 [2-Bromo-6-methoxynaphthalene] | 0.899
CN[C@H]1CC[C@@H](c2ccc(Cl)c(Cl)c2)c2ccccc21 [Sertraline hydrochloride] | 0.958
COC(=O)[C@H]1[C@H]2C[C@@H]3c4[nH]c5cc(OC)ccc5c4CCN3C[C@H]2C[C@@H](OC(=O)c2cc(OC)c(OC)c(OC)c2)[C@@H]1OC [Reserpine] | 0.918
CN1CCc2c(c3ccccc3n2Cc2ccccc2)C1 [Mebhydrolin napadisylate] | 1.03
CN(C)CCC=C1c2ccccc2C=Cc2ccccc21 [Cyclobenzaprine hydrochloride] | 0.947
CC(CN(C)C)CN1c2ccccc2CCc2ccccc21 (stereo not given) [Trimipramine maleate] | 1.01
CCN1CCN(c2cc(-c3ccc(F)cc3)c3c(n2)CCCCCC3)CC1 [Blonanserin] | 0.776
CN(C)CCCN1c2ccccc2CCc2ccccc21 [Imipramine hydrochloride] | 1.13
COc1cc2c(cc1OC)[C@@H]1Cc3ccc(OC)c(OC)c3CN1CC2 [Rotundine] | 1.05
CN[C@H]1CC[C@@H](c2ccc(Cl)c(Cl)c2)c2ccccc21 [Sertraline HCl] | 0.833
NCCc1c[nH]cn1 [Histamine] | 1.07
COc1ccc(NS(=O)(=O)c2sc3ccc(Cl)cc3c2C)cc1N1CCNCC1 | 1.09 and 0.772
Cc1cc(-c2ccccc2)nnc1NCCN1CCOCC1 [Minaprine dihydrochloride] | 1
CC1(C)C(=O)N(CCN2CCC(C(=O)c3ccc(F)cc3)CC2)c2ccccc21 | 0.991
